According to the supplement of paper PMC10849652:
About 7,900 targets were measured; listed, in parts, are those with a hit and a random draw of the rest. About 0.6% of all pairs of compound and target were hits.

The targets below were run with C1=CC(=C(C=C1Cl)C2=NC3=NC=CN=C3C(=N2)NC4=CC=NC=C4)F (assay: log2 fold change, soluble protein after heating vs DMSO (PISA); higher = thermal stabilisation; K562 cells, 10 uM, 30 min; active = over 0.2 and 3.5 SD of the protein, either way, in both replicates (recomputed)).
Summary of the method: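 Soluble protein was defined as the supernatant after 21,000xg for 90 min. It came from K562 cells at 2×10^6 cells/mL given 10 μM compound for 30 min, heated in aliquots for 3 min across 48°C-58°C, pooled, and extracted in PBS with 0.5% NP-40 at 4°C, and was quantified by TMTpro 16plex LC-MS/MS with equalised channel sums. Thermal stability against control samples, from duplicates, is reported as log2 fold change.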

Chain of UniProt P29084 (P29084 whole entry, looked up): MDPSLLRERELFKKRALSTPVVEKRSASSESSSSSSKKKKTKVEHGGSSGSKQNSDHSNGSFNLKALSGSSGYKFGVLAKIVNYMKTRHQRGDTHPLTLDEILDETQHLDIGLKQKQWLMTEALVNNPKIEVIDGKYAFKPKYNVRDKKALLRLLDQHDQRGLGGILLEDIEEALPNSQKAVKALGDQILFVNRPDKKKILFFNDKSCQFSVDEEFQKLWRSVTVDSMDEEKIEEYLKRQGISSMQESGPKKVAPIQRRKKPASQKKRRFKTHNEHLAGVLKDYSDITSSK
Chain of UniProt Q8NCW6 (Q8NCW6 whole entry, looked up): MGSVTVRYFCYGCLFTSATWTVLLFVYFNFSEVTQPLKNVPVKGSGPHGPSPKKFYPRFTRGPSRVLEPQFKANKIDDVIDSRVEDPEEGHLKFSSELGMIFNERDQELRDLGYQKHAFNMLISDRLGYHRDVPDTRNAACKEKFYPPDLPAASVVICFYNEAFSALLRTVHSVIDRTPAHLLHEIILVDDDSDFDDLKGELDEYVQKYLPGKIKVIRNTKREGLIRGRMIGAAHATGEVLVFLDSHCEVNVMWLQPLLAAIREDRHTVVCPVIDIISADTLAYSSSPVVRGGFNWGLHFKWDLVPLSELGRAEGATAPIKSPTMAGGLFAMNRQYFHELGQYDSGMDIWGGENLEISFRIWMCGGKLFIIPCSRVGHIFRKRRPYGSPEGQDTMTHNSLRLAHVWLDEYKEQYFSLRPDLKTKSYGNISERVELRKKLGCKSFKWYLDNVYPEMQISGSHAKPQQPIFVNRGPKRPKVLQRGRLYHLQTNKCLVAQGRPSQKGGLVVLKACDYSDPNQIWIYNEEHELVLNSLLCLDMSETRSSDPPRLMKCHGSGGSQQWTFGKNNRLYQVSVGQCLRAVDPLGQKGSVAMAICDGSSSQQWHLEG
Chain of UniProt P50213 (P50213 whole entry, looked up): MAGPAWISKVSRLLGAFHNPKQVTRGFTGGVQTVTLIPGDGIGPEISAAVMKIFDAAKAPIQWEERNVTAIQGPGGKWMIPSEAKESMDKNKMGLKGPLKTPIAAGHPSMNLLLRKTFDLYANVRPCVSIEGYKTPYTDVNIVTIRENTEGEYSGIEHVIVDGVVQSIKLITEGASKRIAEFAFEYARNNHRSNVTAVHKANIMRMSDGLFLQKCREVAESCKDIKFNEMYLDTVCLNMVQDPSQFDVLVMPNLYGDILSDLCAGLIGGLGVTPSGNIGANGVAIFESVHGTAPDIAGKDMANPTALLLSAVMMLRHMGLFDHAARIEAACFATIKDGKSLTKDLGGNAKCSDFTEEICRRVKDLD
Chain of UniProt Q9BUP3 (Q9BUP3 whole entry, looked up): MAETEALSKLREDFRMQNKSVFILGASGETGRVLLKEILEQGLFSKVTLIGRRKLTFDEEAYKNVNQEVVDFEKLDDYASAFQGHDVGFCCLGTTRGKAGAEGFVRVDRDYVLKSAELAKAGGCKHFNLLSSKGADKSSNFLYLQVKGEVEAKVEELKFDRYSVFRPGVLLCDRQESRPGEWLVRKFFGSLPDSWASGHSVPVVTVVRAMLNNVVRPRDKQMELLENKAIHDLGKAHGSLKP
Chain of UniProt Q03014 (Q03014 whole entry, looked up): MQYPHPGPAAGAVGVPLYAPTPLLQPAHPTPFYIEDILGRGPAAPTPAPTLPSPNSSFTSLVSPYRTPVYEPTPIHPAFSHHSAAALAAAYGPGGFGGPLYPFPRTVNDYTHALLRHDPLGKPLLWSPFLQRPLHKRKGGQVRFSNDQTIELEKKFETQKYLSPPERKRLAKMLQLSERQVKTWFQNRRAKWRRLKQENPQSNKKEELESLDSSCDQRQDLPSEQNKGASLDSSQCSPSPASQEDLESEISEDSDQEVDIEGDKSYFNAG
Chain of UniProt P02008 (P02008 whole entry, looked up): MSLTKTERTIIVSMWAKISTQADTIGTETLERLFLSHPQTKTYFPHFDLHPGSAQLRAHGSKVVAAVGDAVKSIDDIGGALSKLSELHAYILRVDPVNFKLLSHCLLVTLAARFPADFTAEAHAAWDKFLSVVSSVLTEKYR
Chain of UniProt P55084 (P55084 whole entry, looked up): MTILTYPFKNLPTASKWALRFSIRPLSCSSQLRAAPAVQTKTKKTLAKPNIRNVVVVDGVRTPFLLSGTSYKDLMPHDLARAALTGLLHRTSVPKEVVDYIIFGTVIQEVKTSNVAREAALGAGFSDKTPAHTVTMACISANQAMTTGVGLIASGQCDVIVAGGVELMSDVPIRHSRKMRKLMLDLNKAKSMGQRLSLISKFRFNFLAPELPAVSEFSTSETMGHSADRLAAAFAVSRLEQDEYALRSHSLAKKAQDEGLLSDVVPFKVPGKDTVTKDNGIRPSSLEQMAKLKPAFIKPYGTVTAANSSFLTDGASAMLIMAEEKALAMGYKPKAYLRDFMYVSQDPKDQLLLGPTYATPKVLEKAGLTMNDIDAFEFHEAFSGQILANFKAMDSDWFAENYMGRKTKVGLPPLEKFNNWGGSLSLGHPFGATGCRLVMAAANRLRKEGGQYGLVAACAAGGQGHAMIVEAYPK
Chain of UniProt Q8TEQ6 (Q8TEQ6 whole entry, looked up): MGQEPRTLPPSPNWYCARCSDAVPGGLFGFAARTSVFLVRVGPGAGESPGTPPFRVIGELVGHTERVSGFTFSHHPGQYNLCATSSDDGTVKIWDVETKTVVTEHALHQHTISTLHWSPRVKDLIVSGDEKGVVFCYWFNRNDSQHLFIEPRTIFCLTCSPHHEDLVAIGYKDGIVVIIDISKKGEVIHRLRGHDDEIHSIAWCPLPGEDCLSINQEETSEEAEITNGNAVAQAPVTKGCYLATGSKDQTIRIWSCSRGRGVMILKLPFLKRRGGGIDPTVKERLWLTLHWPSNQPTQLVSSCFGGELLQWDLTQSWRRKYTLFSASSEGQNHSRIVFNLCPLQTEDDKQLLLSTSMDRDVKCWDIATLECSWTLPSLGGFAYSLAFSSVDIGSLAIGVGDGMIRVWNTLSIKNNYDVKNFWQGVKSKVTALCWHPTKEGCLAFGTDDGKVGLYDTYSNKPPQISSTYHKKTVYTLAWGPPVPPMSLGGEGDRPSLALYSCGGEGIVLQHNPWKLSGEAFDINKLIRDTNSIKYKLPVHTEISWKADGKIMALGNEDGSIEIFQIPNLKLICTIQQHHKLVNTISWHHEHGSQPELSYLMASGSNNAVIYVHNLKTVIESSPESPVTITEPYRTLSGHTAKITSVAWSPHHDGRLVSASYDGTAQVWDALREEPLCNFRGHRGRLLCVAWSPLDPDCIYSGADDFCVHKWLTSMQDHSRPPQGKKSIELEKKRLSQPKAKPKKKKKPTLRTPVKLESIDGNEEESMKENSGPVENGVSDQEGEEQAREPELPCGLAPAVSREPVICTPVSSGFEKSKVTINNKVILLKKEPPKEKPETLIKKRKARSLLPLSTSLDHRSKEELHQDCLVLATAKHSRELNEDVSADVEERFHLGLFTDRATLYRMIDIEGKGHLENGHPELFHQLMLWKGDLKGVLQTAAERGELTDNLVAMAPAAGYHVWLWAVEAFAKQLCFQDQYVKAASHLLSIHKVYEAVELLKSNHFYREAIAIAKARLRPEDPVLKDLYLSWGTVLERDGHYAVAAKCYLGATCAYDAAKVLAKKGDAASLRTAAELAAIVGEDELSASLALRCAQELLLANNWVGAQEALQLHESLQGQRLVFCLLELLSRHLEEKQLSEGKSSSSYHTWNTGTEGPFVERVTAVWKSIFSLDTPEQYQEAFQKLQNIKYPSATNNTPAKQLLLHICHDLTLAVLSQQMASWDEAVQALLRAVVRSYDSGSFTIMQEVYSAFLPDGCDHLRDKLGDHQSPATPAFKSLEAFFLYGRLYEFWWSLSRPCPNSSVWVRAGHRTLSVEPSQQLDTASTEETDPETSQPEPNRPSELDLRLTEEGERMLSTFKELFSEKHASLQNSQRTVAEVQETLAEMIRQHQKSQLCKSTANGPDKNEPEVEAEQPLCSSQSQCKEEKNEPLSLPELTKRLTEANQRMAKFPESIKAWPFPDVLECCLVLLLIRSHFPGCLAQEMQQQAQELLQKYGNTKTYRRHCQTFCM
Chain of UniProt O15347 (O15347 whole entry, looked up): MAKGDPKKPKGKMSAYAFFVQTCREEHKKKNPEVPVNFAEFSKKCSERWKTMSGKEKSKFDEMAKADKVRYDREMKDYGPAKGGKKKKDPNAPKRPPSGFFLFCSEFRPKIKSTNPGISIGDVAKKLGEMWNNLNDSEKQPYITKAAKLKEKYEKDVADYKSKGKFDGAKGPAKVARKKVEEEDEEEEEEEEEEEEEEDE
Chain of UniProt P16278 (P16278 whole entry, looked up): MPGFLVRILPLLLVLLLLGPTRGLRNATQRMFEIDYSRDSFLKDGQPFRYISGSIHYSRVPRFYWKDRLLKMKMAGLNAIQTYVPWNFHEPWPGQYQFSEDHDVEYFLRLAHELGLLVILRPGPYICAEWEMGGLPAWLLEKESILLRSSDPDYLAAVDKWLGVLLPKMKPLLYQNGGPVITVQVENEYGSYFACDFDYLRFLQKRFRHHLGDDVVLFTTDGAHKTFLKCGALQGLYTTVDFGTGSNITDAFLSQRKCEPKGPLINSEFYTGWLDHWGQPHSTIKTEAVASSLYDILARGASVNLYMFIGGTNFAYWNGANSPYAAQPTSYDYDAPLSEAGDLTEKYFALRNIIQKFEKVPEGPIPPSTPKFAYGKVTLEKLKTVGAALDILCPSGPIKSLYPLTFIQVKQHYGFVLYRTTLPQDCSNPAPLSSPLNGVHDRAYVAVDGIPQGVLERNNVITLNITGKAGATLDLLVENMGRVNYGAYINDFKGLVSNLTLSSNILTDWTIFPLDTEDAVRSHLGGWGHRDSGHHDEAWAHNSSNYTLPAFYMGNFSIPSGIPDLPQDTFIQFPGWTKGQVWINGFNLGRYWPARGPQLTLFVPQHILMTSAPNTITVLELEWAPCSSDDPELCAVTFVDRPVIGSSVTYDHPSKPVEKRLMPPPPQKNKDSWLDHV
Chain of UniProt P63218 (P63218 whole entry, looked up): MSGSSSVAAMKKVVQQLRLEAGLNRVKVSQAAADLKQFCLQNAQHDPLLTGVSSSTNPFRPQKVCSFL

| Target | log2 fold change |
| --- | --- |
| HMGB3 (UniProt O15347) | 0.047 (inactive) |
| HNRNPUL1 (UniProt Q9BUJ2) | 0.018 (inactive) |
| FANCD2 isoform 1 (UniProt Q9BXW9) | -0.003 (inactive) |
| HOOK3 (UniProt Q86VS8) | 0.009 (inactive) |
| HECTD1 (UniProt Q9ULT8) | -0.031 (inactive) |
| HDGFL2 (UniProt Q7Z4V5) | 0.042 (inactive) |
| GTF2E1 (UniProt P29083) | 0.046 (inactive) |
| IFI30 (UniProt P13284) | -0.084 (inactive) |
| GSK3B isoform 2 (UniProt P49841) | 0.007 (inactive) |
| GIGYF2 (UniProt Q6Y7W6) | -0.022 (inactive) |
| GPAT4 (UniProt Q86UL3) | 0.06 (inactive) |
| HTATIP2 isoform 3 (UniProt Q9BUP3) | 0.016 (inactive) |
| H2AZ1 (UniProt P0C0S5) | -0.554 (inactive) |
| IFRD2 isoform 2 (UniProt Q12894) | 0.003 (inactive) |
| GEMIN5 (UniProt Q8TEQ6) | -0.049 (inactive) |
| HIC2 (UniProt Q96JB3) | -0.17 (inactive) |
| GTF2B (UniProt Q00403) | 0.048 (inactive) |
| IDH3A (UniProt P50213) | 0.1 (inactive) |

| Target | log2 fold change |
| --- | --- |
| HNRNPF (UniProt P52597) | -0.036 (inactive) |
| GAGE12F (UniProt P0CL80) | 0.017 (inactive) |
| GDE1 (UniProt Q9NZC3) | 0.055 (inactive) |
| GLB1 (UniProt P16278) | 0 (inactive) |
| FASTKD1 (UniProt Q53R41) | 0.142 (inactive) |
| GALNT4 (UniProt Q8N4A0) | 0.075 (inactive) |
| HHEX (UniProt Q03014) | 0.069 (inactive) |
| HPCAL1 (UniProt P37235) | 0.029 (inactive) |
| GNG5 (UniProt P63218) | 0.436 (active) |
| GLYR1 (UniProt Q49A26) | -0.289 (inactive) |
| HLTF (UniProt Q14527) | 0.068 (inactive) |
| GTF2E2 (UniProt P29084) | 0.048 (inactive) |
| HADHB (UniProt P55084) | 0.035 (inactive) |
| HBZ (UniProt P02008) | 0.252 (inactive) |
| FBXO42 (UniProt Q6P3S6) | -0.002 (inactive) |
| GALNT11 (UniProt Q8NCW6) | 0.033 (inactive) |
| GNB2 (UniProt P62879) | -0.04 (inactive) |
